Entries with a potency or affinity are not part of this list. Unmarked numbers belong to inactive results.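 How the source made its calls: active means cell killing, meaning signal decrease, with fitted half-maximal dose at or below ten times the top valid tested dose; inconclusive means poor fit, or flat curve with 30 to 70% signal loss; inactive means the rest.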
Assay: ATP-based viability loss in HeLa cells – cell-based, CellTiter-Glo luminescence, cherry-pick samples, cytotoxicity control for MITF activator project, dose response (AID 540259);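 further: 0% = DMSO neutral control and -100% = mitoxantrone positive control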
Conditions: 24 h; series mostly up to 35 µM; activity change, negative = cytotoxicity: at the top concentration

| SMILES | activity change, negative = cytotoxicity |
| --- | --- |
| O=C(Cc1ccccc1)Nc1nc(-c2cccs2)cs1 | -7.3% |
| O=C(Nc1cnc2ccccc2c1)N1CCCCC1 | 17% |
| O=C(Nc1ccc(NC(=O)c2ccccc2F)cc1)c1cccs1 | -13.1% |
| O=C(Nc1ccc(F)cc1Cl)c1ccc2c(=O)n3c(nc2c1)CCC3 | 13.9% |
| COC(=O)c1ccc(CSC2=NCCS2)cc1 | 9.68% |
| N#Cc1c(-c2ccc(Cl)cc2)ccn2nc(C3CCCCC3)nc12 | -3.42% |
| Clc1ccc(-n2nnc(-c3ncc[nH]3)n2)cc1Cl | 0.421% |
| CC(C)(C)c1ccc(-c2noc(-c3ccno3)n2)cc1 | -6.69% |
| COc1ccc(Br)c(C(=O)Nc2nc3ccccc3[nH]2)c1 | -2.95% |
| COc1ccc(C(=O)CN2Cc3ccccc3C2=N)cc1 | 0.527% |
| O=c1c2c(nc3cc(-c4ccc(Br)cc4)[nH]n13)CCCC2 | 1.93% |
| Clc1ccc(C#Cc2cccnc2)cc1 | 8.41% |
| O=C(NC1=NCCS1)c1ccc(Cl)s1 | 3.77% |
| CC(=O)c1cccc(OCc2cc(C(=O)N(C)Cc3cnccn3)no2)c1 | 4.9% |
| Cc1ccccc1Nc1nc(N)nc(COC(=O)c2ccccc2)n1 | 11.2% |
